Experimental data: PubChem BioAssay (EPA / NIEHS)
Where “and” joins values, the source holds several entries; their conditions need not be identical. Equal values may be shown once. Inconclusive results are not listed. Some structures have more than one record in an assay (separate samples or runs), and their calls can disagree. Calls of active or inactive are those of the source. How the source made its calls, unless noted: active means hit-call score of the fitted dose curve at least 0.9, where 1 is the maximum; inactive means score below 0.9.

What was measured:
[1] = target: Paired box protein Pax-6 (Homo sapiens) (UniProt P26367); test: ATG_Pax6_CIS: Attagene CIS-FACTORIAL HepG2 Assay for human Paired Box 6 (PAX6) (AID 2282956); details: HepG2 CIS-FACTORIAL PAX6 reporter transcription, RNA readout; actives raise or lower the signal
Chain of Paired box protein Pax-6 (Homo sapiens) (P26367 whole entry, looked up): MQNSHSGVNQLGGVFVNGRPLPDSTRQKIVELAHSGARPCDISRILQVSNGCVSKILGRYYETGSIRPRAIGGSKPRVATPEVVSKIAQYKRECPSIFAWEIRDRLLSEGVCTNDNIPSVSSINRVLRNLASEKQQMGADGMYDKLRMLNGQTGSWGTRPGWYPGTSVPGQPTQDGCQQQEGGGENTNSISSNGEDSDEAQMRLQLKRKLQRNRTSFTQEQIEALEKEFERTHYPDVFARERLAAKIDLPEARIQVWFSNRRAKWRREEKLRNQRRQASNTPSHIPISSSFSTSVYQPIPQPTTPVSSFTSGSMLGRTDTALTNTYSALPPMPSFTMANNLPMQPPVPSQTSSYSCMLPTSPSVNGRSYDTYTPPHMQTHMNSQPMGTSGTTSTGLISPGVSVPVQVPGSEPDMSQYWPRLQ
Outline: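 Multiplexed cis-reporter HepG2 system; 24 h treatment; reporter mRNA read by RT-PCR/CE fluorescence; bidirectional fit vs DMSO.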

[2] = ATG_PXRE_CIS: Attagene CIS-FACTORIAL HepG2 Assay for human Pregnane X Receptor Element (PXRE) (AID 2282957); details: HepG2 Attagene CIS-FACTORIAL PXRE reporter, mRNA; actives raise or lower the signal
Outline: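 HepG2 cells transiently transfected with cis-regulated multiple reporter transcription units; endogenous factor activity measured as reporter mRNA 24 h after dosing. RT-PCR, fluorescent primer extension, HpaI digestion, capillary electrophoresis; bidirectional fit versus DMSO baseline.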

[3] = ATG_PPRE_CIS: Attagene CIS-FACTORIAL HepG2 Assay for human Peroxisome Proliferator-activated Response Element (PPRE) (AID 2282958); details: HepG2 PPRE cis-element reporter, Attagene transcription factor profiling; actives raise or lower the signal
Outline: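 PPRE activity in HepG2: transient cis-reporter transfection, 24 h compound incubation, reporter mRNA by RT-PCR and CE fluorescence; gain/loss fitted against DMSO.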

[4] = ATG_RORE_CIS: Attagene CIS-FACTORIAL HepG2 Assay for human RAR-related Orphan Receptor Element (RORE) (AID 2282959); details: HepG2 Attagene cis-factorial RORE reporter, mRNA; actives raise or lower the signal
Outline: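 A 24-hour exposure of transfected HepG2 hepatoma cells precedes RNA isolation and reporter RT-PCR. Labeled products are digested with HpaI and resolved by capillary electrophoresis, with gain or loss of signal scored relative to DMSO.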

[5] = ATG_Sox_CIS: Attagene CIS-FACTORIAL HepG2 Assay for human SRY-box transcription factor (SOX) (AID 2282960); details: HepG2 Attagene cis-factorial SOX reporter, mRNA; actives raise or lower the signal
Outline: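 HepG2, cis reporter units, 24 h exposure. Reporter mRNA: RT-PCR → FAM labelling → HpaI → CE fluorescence. Bidirectional fit vs DMSO.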

[6] = target: Transcription factor Sp1 (Homo sapiens) (UniProt P08047); test: ATG_Sp1_CIS: Attagene CIS-FACTORIAL HepG2 Assay for human Specificity Protein 1 (Sp1) (AID 2282961); details: HepG2 Sp1 cis-reporter transcription, actives raise or lower the signal
Chain of Transcription factor Sp1 (Homo sapiens) (P08047 whole entry, looked up, the tested form may be a part): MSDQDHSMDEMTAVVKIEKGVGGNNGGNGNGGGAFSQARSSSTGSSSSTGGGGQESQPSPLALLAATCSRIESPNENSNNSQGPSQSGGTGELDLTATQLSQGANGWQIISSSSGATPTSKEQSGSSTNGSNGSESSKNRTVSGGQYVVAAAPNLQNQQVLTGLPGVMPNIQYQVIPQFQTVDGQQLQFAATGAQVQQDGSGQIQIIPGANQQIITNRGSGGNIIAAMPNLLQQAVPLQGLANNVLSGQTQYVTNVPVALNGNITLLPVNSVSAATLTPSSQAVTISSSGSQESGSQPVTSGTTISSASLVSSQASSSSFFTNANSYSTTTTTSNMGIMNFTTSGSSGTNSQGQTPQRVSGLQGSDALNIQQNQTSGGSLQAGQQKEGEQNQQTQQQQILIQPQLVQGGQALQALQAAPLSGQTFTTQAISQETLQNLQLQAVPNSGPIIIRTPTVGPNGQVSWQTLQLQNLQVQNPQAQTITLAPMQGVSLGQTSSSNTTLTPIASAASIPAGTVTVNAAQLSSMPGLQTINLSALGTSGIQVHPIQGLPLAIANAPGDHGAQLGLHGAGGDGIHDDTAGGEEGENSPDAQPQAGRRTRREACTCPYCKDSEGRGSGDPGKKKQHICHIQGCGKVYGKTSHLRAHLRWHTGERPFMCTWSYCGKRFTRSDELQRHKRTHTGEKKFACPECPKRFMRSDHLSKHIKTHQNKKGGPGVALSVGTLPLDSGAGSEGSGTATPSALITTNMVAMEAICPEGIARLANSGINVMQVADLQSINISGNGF
Outline: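 Liver-derived HepG2 cells, cis-element reporter library, 24 h treatment; RNA isolated, cDNA amplified with reporter-specific primers, FAM-labeled fragments sized on capillary analyzer. DMSO baseline, bidirectional curve fit.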

[7] = ATG_SREBP_CIS: Attagene CIS-FACTORIAL HepG2 Assay for human Sterol Regulatory Element Binding (SREBP) (AID 2282962); details: HepG2 Attagene cis-factorial SREBP reporter, mRNA; actives raise or lower the signal
Outline: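 mRNA induction of transfected cis-promoter reporters in HepG2 cells, 24 h post-dose. Detection: RT-PCR with 6-FAM-labelled products, HpaI digest, capillary electrophoresis. DMSO served as negative control and baseline.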

[8] = target: Signal transducer and activator of transcription 3 (Homo sapiens) (UniProt P40763); test: ATG_STAT3_CIS: Attagene CIS-FACTORIAL HepG2 Assay for human Signal Transducer and Activator of Transcription 3 (STAT3) (AID 2282963); details: HepG2, Attagene cis-factorial STAT3 reporter transcription; actives raise or lower the signal
Chain of Signal transducer and activator of transcription 3 (Homo sapiens) (P40763 whole entry, looked up): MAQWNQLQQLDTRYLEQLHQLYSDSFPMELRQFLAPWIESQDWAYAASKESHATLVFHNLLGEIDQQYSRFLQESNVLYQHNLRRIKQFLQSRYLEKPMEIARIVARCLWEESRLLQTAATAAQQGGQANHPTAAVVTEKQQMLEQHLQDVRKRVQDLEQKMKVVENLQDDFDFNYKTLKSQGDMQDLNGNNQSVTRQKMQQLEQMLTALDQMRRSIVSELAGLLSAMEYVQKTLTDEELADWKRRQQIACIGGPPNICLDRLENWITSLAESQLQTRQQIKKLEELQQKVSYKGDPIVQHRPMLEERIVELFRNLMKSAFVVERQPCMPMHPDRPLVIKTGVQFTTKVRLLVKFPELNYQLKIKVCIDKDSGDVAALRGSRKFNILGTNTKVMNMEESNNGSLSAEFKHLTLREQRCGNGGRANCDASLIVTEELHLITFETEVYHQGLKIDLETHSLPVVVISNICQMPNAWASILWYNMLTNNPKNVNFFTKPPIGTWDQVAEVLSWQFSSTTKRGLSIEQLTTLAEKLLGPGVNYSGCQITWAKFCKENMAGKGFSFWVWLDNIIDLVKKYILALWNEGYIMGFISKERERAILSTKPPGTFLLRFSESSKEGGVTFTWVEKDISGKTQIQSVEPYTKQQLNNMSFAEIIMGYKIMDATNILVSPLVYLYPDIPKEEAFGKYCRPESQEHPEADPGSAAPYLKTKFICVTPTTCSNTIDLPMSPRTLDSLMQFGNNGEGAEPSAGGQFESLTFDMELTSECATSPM
Outline: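 Endogenous STAT3-responsive cis-element activity was read in transiently transfected HepG2 cells after 24 h treatment. Reporter transcripts were quantified via RT-PCR and capillary electrophoresis, with DMSO as negative control and bidirectional curve fitting.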

[9] = ATG_TA_CIS: Attagene CIS-FACTORIAL HepG2 Assay for human TA Basal Promoter (AID 2282964); details: HepG2 Attagene CIS-factorial TA basal promoter reporter; actives raise or lower the signal
Outline: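 Transient MRTU transfection of HepG2 preceded 24 h compound exposure. Reporter mRNA levels were then read by RT-PCR with capillary electrophoresis, and this background-control endpoint was fitted bidirectionally to DMSO.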

[10] = ATG_TAL_CIS: Attagene CIS-FACTORIAL HepG2 Assay for human TAL Basal Promoter (AID 2282966); details: HepG2 Attagene cis-factorial TAL promoter reporter; actives raise or lower the signal;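 further: background control endpoint measuring basal TAL promoter reporter mRNA not a specific factor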
Outline: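 HepG2 cells were transiently transfected with promoter-driven multiplexed reporter units and dosed for 24 h. Reporter mRNA was measured by RT-PCR with capillary electrophoresis fluorescence; bidirectional fits used DMSO as baseline, serving as a background control.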

[11] = ATG_TGFb_CIS: Attagene CIS-FACTORIAL HepG2 Assay for human Transforming Growth Factor (TGF) (AID 2282967); details: HepG2 Attagene CIS TGFb reporter, mRNA transcription; actives raise or lower the signal
Outline: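 After a 24-hour incubation with compound, transfected HepG2 cells were lysed for RNA; reporter cDNA was amplified, fluorescently end-labeled and separated by CE. DMSO served as baseline for bidirectional fits.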

[12] = ATG_VDRE_CIS: Attagene CIS-FACTORIAL HepG2 Assay for human Vitamin D Receptor Element (VDRE) (AID 2282968); details: HepG2 VDRE cis-reporter transcription, actives raise or lower the signal
Outline: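 Reporter mRNA induction, quantified by capillary electrophoresis of fluorescently labelled RT-PCR products, was read 24 h after dosing HepG2 cells carrying transiently transfected cis-regulated reporter units; gain or loss relative to DMSO.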

[13] = target: Estrogen receptor (Homo sapiens) (UniProt P03372); test: ATG_ERa_TRANS: Attagene TRANS-FACTORIAL HepG2 Assay for human Estrogen Receptor alpha (ERa) (AID 2282970; active means hit-call score of the fitted dose curve at least 0.9, where 1 is the maximum); details: HepG2 Attagene TRANS ERa GAL4 reporter, mRNA
Chain of Estrogen receptor (Homo sapiens) (P03372 whole entry, looked up, the tested form may be a part): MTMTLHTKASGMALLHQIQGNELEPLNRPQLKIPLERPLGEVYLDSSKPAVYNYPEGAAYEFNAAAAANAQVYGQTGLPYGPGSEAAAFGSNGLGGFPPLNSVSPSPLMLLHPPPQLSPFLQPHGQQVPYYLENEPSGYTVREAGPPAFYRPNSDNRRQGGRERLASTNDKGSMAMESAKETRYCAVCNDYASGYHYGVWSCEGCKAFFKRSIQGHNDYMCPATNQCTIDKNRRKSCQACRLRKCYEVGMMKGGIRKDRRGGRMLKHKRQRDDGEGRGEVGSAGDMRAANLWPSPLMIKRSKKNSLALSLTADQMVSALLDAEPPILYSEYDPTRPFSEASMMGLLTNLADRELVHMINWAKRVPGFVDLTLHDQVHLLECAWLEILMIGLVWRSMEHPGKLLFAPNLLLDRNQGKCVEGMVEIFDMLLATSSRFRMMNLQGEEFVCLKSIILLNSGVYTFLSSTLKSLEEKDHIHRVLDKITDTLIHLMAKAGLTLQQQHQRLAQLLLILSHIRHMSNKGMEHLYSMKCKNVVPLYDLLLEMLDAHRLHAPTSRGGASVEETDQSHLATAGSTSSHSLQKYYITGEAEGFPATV
Outline: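 HepG2 cells transiently transfected with multiplexed GAL4-UAS reporter units; ERa activity read via exogenous chimeric NR-Gal4 protein. After 24 hour compound exposure, reporter mRNA measured by RT-PCR with 6-FAM labelling and capillary electrophoresis; gain-of-signal fitted relative to DMSO.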

[14] = target: X-box-binding protein 1 (Homo sapiens) (UniProt P17861); test: ATG_Xbp1_CIS: Attagene CIS-FACTORIAL HepG2 Assay for human X-box Binding Protein 1 (XBP1) (AID 2282972); details: HepG2 XBP1 cis-element reporter, Attagene multiplex; actives raise or lower the signal
Chain of X-box-binding protein 1 (Homo sapiens) (P17861 whole entry, looked up, the tested form may be a part): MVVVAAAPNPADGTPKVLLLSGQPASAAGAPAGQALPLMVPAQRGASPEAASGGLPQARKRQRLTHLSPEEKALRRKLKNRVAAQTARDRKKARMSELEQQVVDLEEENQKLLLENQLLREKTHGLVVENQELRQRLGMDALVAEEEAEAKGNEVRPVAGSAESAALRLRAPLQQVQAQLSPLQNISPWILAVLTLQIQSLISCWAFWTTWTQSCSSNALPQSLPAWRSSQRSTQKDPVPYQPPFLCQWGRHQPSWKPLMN
Outline: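 Fluorescence-labelled cDNA fragments from reporter transcripts, separated by capillary electrophoresis, give the signal. Source: HepG2 cells transfected with promoter-driven reporter units, harvested 24 h post-dose. DMSO served as reference for bidirectional curve fitting.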

[15] = ATG_GAL4_TRANS: Attagene TRANS-FACTORIAL HepG2 Assay for GAL4 (Internal Marker) (AID 2282976; active means hit-call score of the fitted dose curve at least 0.9, where 1 is the maximum); details: HepG2 Attagene TRANS GAL4 internal marker reporter
Outline: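 HepG2 cells transiently transfected with multiplexed GAL4-UAS reporter constructs were dosed for 24 h. Reporter mRNA was measured by RT-PCR, 6-FAM primer extension, HpaI digestion and capillary electrophoresis, and gain of signal was fitted relative to DMSO.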

[16] = target: Estrogen-related receptor gamma (Homo sapiens) (UniProt P62508); test: ATG_ERRg_TRANS: Attagene TRANS-FACTORIAL HepG2 Assay for human Estrogen-Related Receptor gamma (ERRg) (AID 2282977; active means hit-call score of the fitted dose curve at least 0.9, where 1 is the maximum;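 further: hits increase reporter signal over DMSO so potencies reflect activators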); details: HepG2 Attagene TRANS reporter, ERRg transactivation
Chain of Estrogen-related receptor gamma (Homo sapiens) (P62508 whole entry, looked up, the tested form may be a part): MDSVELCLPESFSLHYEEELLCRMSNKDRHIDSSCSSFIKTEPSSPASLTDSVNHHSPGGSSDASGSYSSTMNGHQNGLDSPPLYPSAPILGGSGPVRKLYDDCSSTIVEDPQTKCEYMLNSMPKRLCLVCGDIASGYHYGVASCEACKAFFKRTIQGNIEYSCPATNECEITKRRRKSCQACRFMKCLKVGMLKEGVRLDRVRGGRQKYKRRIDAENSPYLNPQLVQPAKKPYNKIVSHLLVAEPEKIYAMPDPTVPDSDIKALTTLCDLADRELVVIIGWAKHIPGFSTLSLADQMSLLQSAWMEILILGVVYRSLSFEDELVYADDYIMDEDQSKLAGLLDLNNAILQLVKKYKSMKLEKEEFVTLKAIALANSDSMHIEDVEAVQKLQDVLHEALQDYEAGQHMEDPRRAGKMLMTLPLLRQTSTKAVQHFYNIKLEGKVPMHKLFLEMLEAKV
Outline: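 HepG2 cells transiently transfected with multiplexed GAL4-UAS reporter units driven by chimeric NR-Gal4 proteins; 24 h exposure. Reporter mRNA quantified by RT-PCR, fluorescent labelling, HpaI digestion and capillary electrophoresis; gain of signal vs DMSO.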

[17] = target: Nuclear receptor subfamily 1 group I member 3 (Homo sapiens) (UniProt Q14994); test: ATG_CAR_TRANS: Attagene TRANS-FACTORIAL HepG2 Assay for human Constitutive Androstane Receptor (CAR) (AID 2282969; active means hit-call score of the fitted dose curve at least 0.9, where 1 is the maximum;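 further: activators raise reporter mRNA above DMSO so AC50 marks induction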); details: HepG2 Attagene TRANS-FACTORIAL CAR reporter
Chain of Nuclear receptor subfamily 1 group I member 3 (Homo sapiens) (Q14994 whole entry, looked up, the tested form may be a part): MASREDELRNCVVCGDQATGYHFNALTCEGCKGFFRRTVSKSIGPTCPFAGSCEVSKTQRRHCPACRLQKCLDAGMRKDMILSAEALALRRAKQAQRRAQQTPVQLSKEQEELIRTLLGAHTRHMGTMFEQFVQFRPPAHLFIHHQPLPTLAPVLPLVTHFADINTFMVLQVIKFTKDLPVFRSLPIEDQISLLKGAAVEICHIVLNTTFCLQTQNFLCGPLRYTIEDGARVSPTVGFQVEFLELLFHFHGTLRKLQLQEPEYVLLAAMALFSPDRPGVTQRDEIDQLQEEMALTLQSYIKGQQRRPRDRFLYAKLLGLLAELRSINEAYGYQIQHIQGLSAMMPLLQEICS
Outline: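 Readout is reporter mRNA induction, quantified by fluorescent primer extension and capillary electrophoresis after RT-PCR. Cells were HepG2 transiently carrying chimeric NR-Gal4 constructs with GAL4-UAS reporters, treated for 24 h; activity scored upward from DMSO.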

[18] = ATG_TCF_b_cat_CIS: Attagene CIS-FACTORIAL HepG2 Assay for human T-Cell-Factor with beta-catenin (TCF/b-cat) (AID 2282965); details: HepG2 TCF/beta-catenin cis-reporter transcription, actives raise or lower the signal
Outline: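 Endogenous transcription factor activity is captured through cis-promoter reporter constructs transiently introduced into human HepG2 liver cells. Induced reporter mRNA is measured after 24 h and fitted bidirectionally relative to DMSO.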

[19] = target: Steroid hormone receptor ERR1 (Homo sapiens) (UniProt P11474); test: ATG_ERRa_TRANS: Attagene TRANS-FACTORIAL HepG2 Assay for human Estrogen-Related Receptor alpha (ERRa) (AID 2282971; active means hit-call score of the fitted dose curve at least 0.9, where 1 is the maximum); details: HepG2 Attagene TRANS reporter, ERRa transactivation
Chain of Steroid hormone receptor ERR1 (Homo sapiens) (P11474 whole entry, looked up, the tested form may be a part): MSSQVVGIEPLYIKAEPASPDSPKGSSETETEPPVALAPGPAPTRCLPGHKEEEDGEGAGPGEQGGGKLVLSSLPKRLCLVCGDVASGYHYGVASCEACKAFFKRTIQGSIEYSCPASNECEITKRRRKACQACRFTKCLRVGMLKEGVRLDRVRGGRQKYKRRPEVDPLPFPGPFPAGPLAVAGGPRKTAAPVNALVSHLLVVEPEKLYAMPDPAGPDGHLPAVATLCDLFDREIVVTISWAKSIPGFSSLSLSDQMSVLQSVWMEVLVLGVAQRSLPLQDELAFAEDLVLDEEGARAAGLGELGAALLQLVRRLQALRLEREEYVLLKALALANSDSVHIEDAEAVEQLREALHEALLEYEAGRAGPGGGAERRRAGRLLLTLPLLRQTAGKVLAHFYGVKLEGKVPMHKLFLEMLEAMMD
Outline: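 HepG2 cells transiently transfected with multiplexed GAL4-UAS reporter units reading chimeric ERRa-Gal4 activity; 24 h compound exposure. Reporter mRNA measured by RT-PCR, 6-FAM labelling, HpaI digest and capillary electrophoresis; gain of signal fitted versus DMSO baseline.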

Measured: AC50

O=C(O)c1ccccc1-n1cc(C(=O)O)c(=O)c2cc(Nc3c(F)cc(F)cc3Cl)c(Cl)cc21
active: [2] 62.3 µM
inactive: [1] | [3] | [4] | [5] | [6] | [7] | [8] | [9] | [10] | [11] | [12] | [13] | [14]

NC(=O)c1nc(-c2cccc(-c3cc(F)ccc3OCC(F)(F)C(F)(F)F)c2)n[nH]1
active: [1] 24.3 µM | [2] 8.11 µM | [6] 16.9 µM | [7] 10.3 µM | [9] 43.7 µM | [12] 13.7 µM | [14] 44.6 µM
inactive: [5] | [8] | [10] | [11] | [15] | [16]

O=c1[nH]sc2ccccc12
active: [2] 51.7 µM | [5] 42.9 µM | [14] 52.9 µM
inactive: [1] | [3] | [4] | [6] | [7] | [8] | [9] | [10] | [11] | [12] | [17] | [13] | [16]

O=C(Nc1ccc(Cl)cc1)Nc1ccc(Cl)c(Cl)c1
active: [2] 2.12 µM | [4] 4.17 µM | [14] 5.26 µM
inactive: [1] | [3] | [5] | [6] | [7] | [8] | [9] | [10] | [11]

CC1=CC(=O)/C(=C(/C)O)C(=O)O1
inactive: [1] | [2] | [3] | [4] | [5] | [6] | [7] | [8] | [9] | [10] | [11] | [12] | [13] | [14]

CC(C)(C)c1cc(/C=C2\SC(N)=NC2=O)cc(C(C)(C)C)c1O
active: [1] 14.5 µM | [2] 1.2 µM | [7] 18.2 µM | [18] 16.3 µM | [12] 4.48 µM | [14] 20.8 µM
inactive: [4] | [5] | [6] | [8] | [9] | [10] | [11] | [13] | [15] | [16]

Oc1ccc2ccccc2c1
inactive: [1] | [2] | [4] | [5] | [6] | [7] | [8] | [9] | [10] | [11] | [12] | [14]

O=C(O)Cc1cc(I)c(Oc2ccc(O)c(I)c2)c(I)c1
active: [2] 26.3 µM and 26.1 µM and 7.66 µM | [4] 34.9 µM [middle of 4 runs] | [7] 11.4 µM | [12] 33.7 µM [middle of 4 runs]
inactive: [1] | [5] | [6] | [7] | [8] | [9] | [10] | [11] | [17] | [14] | [15] | [16]

c1ccc(C[n+]2cccc3ccccc32)cc1
inactive: [1] | [2] | [3] | [4] | [5] | [6] | [7] | [8] | [9] | [10] | [11] | [12] | [13] | [19] | [14] | [16]

c1ccc2ccccc2c1
inactive: [1] | [2] | [3] | [4] | [5] | [6] | [7] | [8] | [9] | [10] | [11] | [12] | [13] | [19] | [14] | [16]
active: [13] 59 µM

O=C1c2ccccc2C(=O)N1CCc1noc(-c2ccc(CN3CCCCCC3)s2)n1
active: [2] 2.09 µM
inactive: [1] | [4] | [5] | [6] | [7] | [8] | [9] | [18] | [10] | [11] | [14]

O=c1ccc2ccccc2o1
inactive: [1] | [2] | [4] | [5] | [6] | [7] | [8] | [9] | [18] | [10] | [11] | [13] | [14] | [15]

NCc1cccc(C2CCN(C(=O)c3ccc(C#Cc4ccccc4F)o3)CC2)c1
inactive: [2] | [5] | [6] | [8] | [10] | [11]
active: [1] 16.4 µM | [3] 2.77 µM | [4] 6.79 µM | [7] 8 µM | [9] 16.1 µM | [12] 14.3 µM | [13] 9.53 µM | [14] 14 µM

CC(C)(C)c1csc(-c2cc3cc(OCc4ccccc4CC(=O)O)ccc3o2)n1
inactive: [2] | [5] | [6] | [8] | [10] | [11] | [13]
active: [1] 7.32 µM | [3] 33.4 µM | [7] 6.91 µM | [9] 6.62 µM | [12] 14.1 µM | [14] 50.2 µM

CN(C[C@@H](CC[N+]12CCC(C3CCCCC3)(CC1)CC2)c1ccc(Cl)c(Cl)c1)C(=O)c1cc(C(F)(F)F)cc(C(F)(F)F)c1
inactive: [1] | [2] | [4] | [5] | [6] | [7] | [8] | [9] | [10] | [11] | [12] | [17] | [13] | [14] | [16]
